KB-V1 MDR tox: KB-V1 MDR subline cytotoxicity; KB-V1 MDR cells viability, CellTiter-Glo, 72 h; Potency, µM (top dose mostly 46.1 µM), actives largely listed as cytotoxic; 3.4% of 400,000 active; AID 1347076; also: % is scaled to controls: 0 for no effect and ±100 for the full control effect; nearly all actives have a fitted effect of over 60% in size
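Following 72 h at 37 degrees C with compound, KB-V1 cell viability was read by CellTiter-Glo luminescence, medium being phenol-red-free DMEM plus 10% FBS; concentration-response parameters came from normalized, curve-fitted qHTS data.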
KB-3-1 tox: KB-3-1 parental cell cytotoxicity | KB-3-1 viability, CellTiter-Glo ATP luminescence, 72 h | Potency, µM (titrated, usually from 46.1 µM), actives largely listed as cytotoxic | 1.4% of 400,000 active; also: % is scaled to controls: 0 for no effect and ±100 for the full control effect; nearly all actives have a fitted effect of over 60% in size
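Multi-concentration cytotoxicity screen in KB-3-1 cells grown in DMEM lacking phenol red with 10% FBS. After 72 h at 37 °C with compound, ATP-dependent luminescence was recorded.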
HT1080 IDH1KD tx: toxicity to HT-1080 IDH1 knockdown cells (counter line); HT-1080 IDH1 knockdown viability, ATP luminescence, 48 h; Potency, µM (highest dose often 46.1 µM), inactives show at the highest dose activity, negative = toxicity, most hits filed as cytotoxic; 2% of 360,000 active; AID 686971;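 also: 0% = DMSO wells and -100% = cell-free medium wells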
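After a 2 h attachment period, IDH1KD HT-1080 cells took pin-transferred compound for 48 h at 37 °C; ATP-based luminescence after 10 min room-temperature reagent incubation reported viability.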
SW480 rerep: inducers of DNA re-replication in SW480 colon cancer cells | SW480 DNA re-replication, Hoechst DNA content imaging, 48 h | 1.8% of 340,000 active | AID 624297 | Potency, µM (doses to about 46.1 µM), inactives show at the top dose re-replication activation, usual class: activators; also: % of control where 0% means no effect; nearly all actives have a fitted effect of over 55% in size
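First, 250 cells per well were seeded. Next, compound or vehicle (23 nL) was pinned in, plates sat 48 hr at 37 C. Finally Hoechst was added for 40 min before fluorescence scanning.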
MCF10A rerep: inducers of DNA re-replication in MCF 10A breast cells | Potency, µM (series often up to 46.1 µM), without a hit: top-dose activity, positive = re-replication, actives largely listed as activators | 2.9% of 350,000 active | MCF 10A DNA re-replication, Hoechst nuclear intensity, 48 h; also: % of control where 0% means no effect; nearly all actives have a fitted effect of over 50% in size
HT1080NT lethal: kills 2HG-producing HT-1080-NT fibrosarcoma cells; HT-1080-NT fibrosarcoma viability, CellTiter-Glo ATP luminescence, 48 h; Potency, µM (top dose mostly 46.1 µM), for inactives: top-dose activity, negative = less viability, hits mostly cytotoxic; 1.6% of 360,000 active; AID 686970;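 also: NT is the 2HG producing partner of a matched IDH1 knockdown line; 0% = DMSO-treated cells and -100% = media-only wells without cells; nearly all actives have a fitted effect of over 55% in size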
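HT-1080-NT; 750 cells/well; 5% FBS RPMI; 48 h compound, 37 degrees C; CellTiter-Glo luminescence; curve fitting and curve-class assignment.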
* marks the source's active call; other numbers are inactive results; i = inactive; ? = inconclusive; nt = not tested or not shown; ! = not confirmed by another sample; [ ] = remark or other dose. The list is not random: actives were taken first. Their share in the collection is about 8%. Calls follow the shape of the dose curve; as a rule, active = well fitted curve in the direction sought with a large enough effect; inconclusive = small, poorly fitted or top-dose-only effect, or another doubt; inactive = no such curve, though single readings can be large; an effect the other way counts as inactive or inconclusive. Potency is read from the fitted curve at half-maximal effect.

SMILES	KB-V1 MDR tox	KB-3-1 tox	HT1080 IDH1KD tx	SW480 rerep	MCF10A rerep	HT1080NT lethal
O=C(CCCCCCCCC(=O)N1CCCCC1)N1CCCCC1	2.31µM*	?	2.5%	?	17.7%	7.9%
CC(NC(=O)c1ccccc1F)c1nnc(SCC(=O)NC2=NCCS2)n1C (stereo not given)	i	?	4.3%	-21.2%	-15.0%	9.1%
COc1ccc(CCNC(=O)CCn2c(=O)c3ccccc3n(Cc3ccccc3)c2=O)cc1OC	i	i	nt	nt	nt	nt
CC(C)(C)NC(=O)Nc1nnc(-c2ccncc2)s1	i	?	nt	nt	nt	nt
O=[N+]([O-])c1cc(/C=N/N2CCN(C3c4ccccc4-c4ccccc43)CC2)ccc1Cl	?	20.6µM*	22.0%	-7.8%	8.4%	-0.8%
O=C(Nc1nc2ccccc2s1)c1ccccc1[N+](=O)[O-]	i	i	-5.3%	-24.3%	0.731µM*	-15.3%
Cn1c(=O)c2c(-c3ccc(Br)cc3)n(CCc3ccccc3)cc2n(C)c1=O	i	i	nt	nt	nt	nt
CCCCCCCCCCCCCCCC[n+]1ccc(/C=C/c2c[nH]c3ccccc23)cc1	?	11.6µM*	nt	nt	nt	nt
CC(C)C(=O)NC(=S)Nc1ccc(S(=O)(=O)N2CCCC2)cc1	14.6µM*	i	2.7%	0.6%	?	12.6%
CC(C)(C)c1ccc(OCC(=O)NNC(=O)c2cccnc2)cc1	i	i	10.6%	-8.7%	8.2%	23.3%
O=C(Cn1ncn2c(cc3sccc32)c1=O)NCCc1ccccc1	i	?	nt	nt	nt	nt
Cc1ccccc1OCC(=O)NCC(c1cccs1)N1CCOCC1 (stereo not given)	16.4µM*	?	-10.0%	?	-5.1%	-7.1%
CC(C)(C)NC(=O)c1ccc2c(c1)N(CC(=O)N1CCN(c3ccc(F)cc3)CC1)C(=O)C(C)(C)O2	3.66µM*	i	4.1%	-7.1%	3.6%	8.5%
CCCNC(=O)C1(C)CCCN(Cc2csc(-c3ccccc3)n2)C1 (stereo not given)	i	?	-3.8%	nt	nt	-27.0%
O=C(Cc1ccc2ccccc2c1)NO	nt	nt	19.5%	nt	nt	23.8%
COC(=O)c1c(NC(=O)c2ccc(C)c(S(=O)(=O)Nc3ccccc3C)c2)sc2c1CCCC2	23.1µM*	i	9.6%	0.3%	?	6.1%
Cc1c(Cl)cccc1NC(=S)NCCc1ccccn1	?	i	11.3%	-52.6%	?	19.4%
Cc1cc(C)c2sc(NC(=O)c3ccc([N+](=O)[O-])o3)nc2c1	i	?	15.4%	?	20.6µM*	12.8%
CC(C)Cc1nc(N2CCN(C(=O)c3ccco3)CC2)c(C#N)c2c1CCCC2	i	i	?	84.8%	23.1µM*	?
CN(Cc1cccnc1)C(=O)c1cc(S(=O)(=O)Nc2ccccc2F)ccc1Cl	i	i	-2.3%	10.0%	8.7%	-1.7%
COc1ccc(CN2CCc3cc(OC)c(OC)cc3C2)cc1O	16.4µM*	?	-10.4%	5.0%	?	0.9%
CN(C)CCCN(C(=O)c1ccc([N+](=O)[O-])o1)c1nc2cc3c(cc2s1)OCO3	i	i	-7.9%	11.6µM*	4.0%	-1.9%
COC(=O)c1sccc1NC(=S)N1CCN(c2cccc(C)c2C)CC1	?	?	-8.0%	?	4.11µM*	-20.2%
Cc1c(C(=O)Nc2nonc2-c2ccc(F)cc2)oc2ccc(F)cc12	?	18.4µM*	20.6µM*	5.2%	-0.7%	?
CCCCN(CC)Cc1ccc(CNC(=O)Nc2ccccc2)o1	i	i	14.1µM*	-2.3%	-8.8%	1.1%
SMILES	KB-V1 MDR tox	KB-3-1 tox	HT1080 IDH1KD tx	SW480 rerep	MCF10A rerep	HT1080NT lethal
CN(C)CCNC(=O)c1cccc2[nH]c(-c3ccncc3)nc12	i	i	?	?	26.1%	-8.5%
COC(=O)CN1C(=S)N(c2ccc(Cl)cc2)C(=O)C1CC(=O)Nc1ccc(Cl)cc1 (stereo not given)	i	i	?	-3.3%	?	?
O=C(N/N=C/c1cc([N+](=O)[O-])ccc1O)c1cccc2cc[nH]c12	i	?	9.2µM*	7.31µM*	?	?
CCN1C(=C2C(=O)c3ccccc3C2=O)C=Cc2ccccc21	1.84µM*	?	8.0%	-10.6%	-5.6%	8.4%
COc1ccc(Cl)cc1NC(=S)NCCc1c[nH]c2ccccc12	?	20.6µM*	?	?	-2.1%	?
Cc1cccc(C(=O)NC(=S)Nc2ccc(S(=O)(=O)N3CCN(C)CC3)cc2)c1	i	i	-15.7%	-4.0%	?	-24.4%
Cc1ccc(S(=O)(=O)N2CCC(C(=O)Nc3ccc(Oc4ccccc4)cc3)CC2)cc1	?	i	nt	nt	nt	nt
COc1ccccc1-n1c(=S)[nH]c2c(sc(=S)n2-c2ccccc2C)c1=O	?	i	-7.5%	?	?	-4.8%
CN(C)S(=O)(=O)c1ccc2c(c1)nnn2CCNC(=O)Nc1ccc(Br)cc1	i	i	nt	nt	nt	nt
Cc1cccc(NC(=O)C2CCN(c3nccc(C)n3)CC2)c1	14.6µM*	i	5.0%	-3.6%	-4.2%	5.9%
CN1CCc2nc3sc(C(=O)Nc4ccccc4C(F)(F)F)c(N)c3cc2C1	i	i	nt	nt	nt	nt
COCCNC(=O)CSc1nc2ccccc2nc1Cc1ccc(C)cc1	i	i	nt	nt	nt	nt
CCOC(=O)c1cc(-c2ccccc2)nc2ccc(C)cc12	?	i	-3.1%	3.7%	?	11.2%
OCCSc1ncnc2c1oc1ccccc12	i	i	0.6%	-1.2%	2.4%	-0.2%
COc1ccc(/C=C2\SC(=O)N(CCNC(=O)C3=COCCO3)C2=O)cc1	2.59µM*	2.91µM*	7.31µM*	10.3µM*	1.84µM*	7.31µM*
O=C(N/N=C/c1cc(Br)cs1)c1ccc2c(c1)OCCO2	?	?	11.6µM*	?	?	2.91µM*
Cc1ccc(S(=O)(=O)CC(=O)c2ccccc2)cc1	i	i	19.7%	-0.4%	-0.8%	14.2%
COC(=O)c1c(-c2ccc(OC)cc2)sc2cc3c(cc12)OCO3	i	i	3.6%	-5.1%	?	0.0%
CCCNc1nc2c(c(=O)n(C)c(=O)n2C)n1CC(O)COc1ccccc1 (stereo not given)	9.2µM*	i	nt	nt	nt	nt
